Measurements from PubChem BioAssay.
Where “and” joins values, the source holds several entries; their conditions need not be identical. Equal entries are not always repeated. Results filed as inconclusive are left out. For part of these data: Measured potencies and affinities stand elsewhere. Calls of active or inactive are those of the source. Unless noted, no rule for the calls is given here.

How the values were obtained:
[1] = target: ATP-dependent translocase ABCB1 (Homo sapiens) (UniProt P08183); experiment: P-glycoprotein substrate transport blockade – cell-based (AID 377; in the data active = fluorescence slope change above about 50%); settings: MDR1-expressing cells, fluorescent substrate accumulation slope; stronger effect = higher value; concentration not given here
Chain of ATP-dependent translocase ABCB1 (Homo sapiens) (P08183 whole entry, looked up): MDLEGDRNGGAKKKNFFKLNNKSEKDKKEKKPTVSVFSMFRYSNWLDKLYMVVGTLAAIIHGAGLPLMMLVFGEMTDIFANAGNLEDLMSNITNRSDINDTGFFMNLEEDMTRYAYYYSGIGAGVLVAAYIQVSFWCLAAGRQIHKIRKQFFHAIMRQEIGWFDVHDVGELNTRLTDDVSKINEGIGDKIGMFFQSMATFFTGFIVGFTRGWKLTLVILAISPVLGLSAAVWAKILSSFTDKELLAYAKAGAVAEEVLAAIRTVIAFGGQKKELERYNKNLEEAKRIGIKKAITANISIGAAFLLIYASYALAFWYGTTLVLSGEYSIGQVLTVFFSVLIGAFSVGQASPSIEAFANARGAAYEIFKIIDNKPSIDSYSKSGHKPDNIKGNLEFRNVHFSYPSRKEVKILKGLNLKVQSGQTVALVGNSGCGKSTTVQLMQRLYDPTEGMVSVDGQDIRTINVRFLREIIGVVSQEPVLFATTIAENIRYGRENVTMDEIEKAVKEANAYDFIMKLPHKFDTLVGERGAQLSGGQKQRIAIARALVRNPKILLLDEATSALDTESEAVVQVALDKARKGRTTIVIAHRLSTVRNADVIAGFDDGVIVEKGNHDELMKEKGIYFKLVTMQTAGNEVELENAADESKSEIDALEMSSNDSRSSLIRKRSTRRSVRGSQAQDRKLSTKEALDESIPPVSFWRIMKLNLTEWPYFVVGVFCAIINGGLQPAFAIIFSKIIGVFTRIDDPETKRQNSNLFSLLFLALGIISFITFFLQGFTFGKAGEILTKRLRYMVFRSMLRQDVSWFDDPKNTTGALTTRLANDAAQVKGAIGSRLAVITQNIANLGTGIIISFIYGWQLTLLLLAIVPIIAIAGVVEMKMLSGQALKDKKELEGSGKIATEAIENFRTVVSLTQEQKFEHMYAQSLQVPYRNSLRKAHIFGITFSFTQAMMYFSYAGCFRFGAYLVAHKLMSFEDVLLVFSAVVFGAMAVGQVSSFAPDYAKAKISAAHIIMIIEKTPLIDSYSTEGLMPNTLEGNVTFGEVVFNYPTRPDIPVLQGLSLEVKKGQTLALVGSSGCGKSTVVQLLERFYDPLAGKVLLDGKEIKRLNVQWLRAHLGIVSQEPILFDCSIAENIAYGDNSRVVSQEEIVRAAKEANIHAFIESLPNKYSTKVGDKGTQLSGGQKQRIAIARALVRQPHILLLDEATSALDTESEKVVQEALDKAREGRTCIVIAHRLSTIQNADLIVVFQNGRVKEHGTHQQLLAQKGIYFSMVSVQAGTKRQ

[2] = blockers of polyQ-driven CASP3 activation – cell-based (AID 1583); settings: polyglutamine-induced caspase-3 activation, cell assay; stronger effect = higher value;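 tested at 10 µM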
[3] = restoration of touch response, mutant HTT neurons – whole organism, C. elegans mechanosensory neurons, N-terminal huntingtin (AID 1599); settings: C. elegans polyQ-huntingtin mechanosensory neurons, stronger effect = higher value
[4] = glutamate transport activators, MN-1 cells, MN-1 cell line (AID 1612); settings: MN-1 motor neuron cells, stronger effect = higher value;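 also: tested at 1 µM final; 0% = mean of DMSO vehicle wells on each plate; positive means more glutamate uptake than control and negative means less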
[5] = GFP-Q80 aggregate reduction, neuronal-like cells, cell-based, NGF-treated PC12, GFPQ80 (AID 1614); settings: PC12 NGF-treated GFP-polyQ80 inclusion reduction;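 also: lower means fewer inclusions and 0 means no inclusions at all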
[6] = 75Q-TubH aggregate inhibition, S. cerevisiae, yeast (AID 1616); settings: S. cerevisiae 75Q-TubH polyglutamine aggregation suppression; stronger effect = higher value
[7] = compounds altering circadian rhythm period length – cell-based, LOPAC library, luminescence reporter (AID 2774); settings: circadian reporter cells, at 7 µM, actives lie on both sides;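 also: values are relative to mean of DMSO wells on each plate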
[8] = compounds altering viability of human ES cells (AID 493140); settings: human embryonic stem cell survival screen; stronger effect = higher value;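 also: cells exposed to compounds for four days before counting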
[9] = tested on: Hepatitis C virus NS3 helicase; experiment: blockers of NS3h binding to ssDNA – biochemical, fluorescence polarization, LOPAC1280 library, primary screen (AID 687035; in the data active = inhibition above about 37%); settings: Purified HCV NS3 helicase, Cy5-dT15 ssDNA binding fluorescence polarization; stronger effect = higher value; concentration not given here
[10] = compounds altering Cy5-DNA-NS3h complex signal – biochemical, LOPAC1280, artefact control for HCV NS3 helicase inhibitor project (AID 687037); settings: Cy5-DNA-NS3h complex fluorescence interference counterscreen
[11] = tested on: Aerobactin synthetase IucA (Klebsiella pneumoniae, hypervirulent); experiment: biochemical IucA inhibition screen of LOPAC library by absorbance (AID 1346212); settings: IucA enzyme assay, absorbance (OD) readout; stronger effect = lower value;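 tested at 8 µM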;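 also: 100% = no compound wells and 0% = no enzyme wells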
[12] = blockers of cellular phospholipid synthesis – cell-based, LOPAC library, screen 4, primary screen (AID 1347384); settings: animal cells, phospholipid biosynthesis inhibition screen; at 10 µM

Structure (SMILES): COc1ccc(Cc2nccc3cc(OC)c(OC)cc23)cc1OC
- fluorescence slope change [1]: 84.8% (active)
- inhibition [2]: 3.42%
- rescue above control [3]: 14.9
- glutamate uptake change [4]: -13.9%
- inclusion score [5]: 2
- aggregation suppression score [6]: 1.65
- period change [7]: -0.02 h (inactive)
- survival [8]: 5.5 (inactive)
- inhibition [9]: -1% (inactive)
- fluorescence ratio (interference) [10]: 1 (inactive)
- remaining activity [11]: 119% (inactive)

Structure (SMILES): COc1c2c(cc3c1OCO3)CCN(C)C2
- fluorescence slope change [1]: 4% (inactive)
- survival [8]: 4.08 (inactive)

Structure (SMILES): CCC1(CC)C(=O)C=CNC1=O
- fluorescence slope change [1]: 54.5% (active)
- inhibition [2]: 13.3% and -20.6%
- rescue above control [3]: 1.62 and 19.3
- glutamate uptake change [4]: -11.1% and -15%
- inclusion score [5]: 2
- aggregation suppression score [6]: 0.581 and 1.33
- survival [8]: 10.8 (inactive)

Structure (SMILES): CC1=C2[C@H]3OC(=O)[C@@H](C)[C@@H]3CC[C@@]2(C)C=CC1=O
- survival [8]: 2.25 (inactive)

Structure (SMILES): C[C@H]1C(=O)O[C@@H]2CCN3CC=C(COC(=O)[C@](C)(O)[C@]1(C)O)[C@H]23
- fluorescence slope change [1]: 24.9% (inactive)
- inhibition [2]: 11.2%
- rescue above control [3]: 10.3
- glutamate uptake change [4]: 4%
- inclusion score [5]: 2
- aggregation suppression score [6]: 1.12
- survival [8]: 1.5 (inactive)

Structure (SMILES): Cc1cc(O)ccc1Cl
- inhibition [2]: 17.2%
- rescue above control [3]: 2.39
- glutamate uptake change [4]: -10.2%
- inclusion score [5]: 2
- aggregation suppression score [6]: 0.639

Structure (SMILES): NC(=O)CN1CCCC1=O
- fluorescence slope change [1]: 61.1% (active)
- inhibition [2]: 13.3%
- rescue above control [3]: -11
- glutamate uptake change [4]: -1.66%
- inclusion score [5]: 2
- aggregation suppression score [6]: 1.37
- period change [7]: 0.015 h (inactive)
- survival [8]: 17.8 (inactive)
- inhibition [9]: -4% (inactive)
- fluorescence ratio (interference) [10]: 1 (inactive)
- remaining activity [11]: 110% (inactive)
- outcome [12]: inactive

Structure (SMILES): NCC(CC(=O)O)c1ccc(Cl)cc1 (stereo not given)
- fluorescence slope change [1]: 76.7% (active)
- inhibition [2]: -4.56%
- rescue above control [3]: 5.24
- glutamate uptake change [4]: -15.4%
- inclusion score [5]: 2
- aggregation suppression score [6]: 1.13
- period change [7]: 0.145 h (inactive)
- survival [8]: 9.17 (inactive)
- inhibition [9]: -1% (inactive)
- fluorescence ratio (interference) [10]: 0.9 (inactive)
- outcome [12]: inactive

Structure (SMILES): Clc1ccc(CSC(Cn2ccnc2)c2ccc(Cl)cc2Cl)cc1 (stereo not given)
- fluorescence slope change [1]: 21.9% (inactive)
- inhibition [2]: 16.4%
- rescue above control [3]: 23
- glutamate uptake change [4]: 6.86%
- aggregation suppression score [6]: 0.000314
- survival [8]: 7.67 (inactive)

Structure (SMILES): CC(C)[N+](C)(CCC(C(N)=O)(c1ccccc1)c1ccccc1)C(C)C
- inhibition [2]: 22%
- rescue above control [3]: -11.8
- glutamate uptake change [4]: 20%
- inclusion score [5]: 1.5
- aggregation suppression score [6]: 1.25
- survival [8]: 6.08 (inactive)

Structure (SMILES): N[C@@H]1C[C@H]1c1ccccc1
- survival [8]: 34.7 (inactive)
- remaining activity [11]: 95.5% (inactive)

Structure (SMILES): CC(=O)NC1CCSC1=O (stereo not given)
- survival [8]: 5.75 (inactive)

Structure (SMILES): CCCCCCCCCCCCCCCC[N+](C)(C)C
- inhibition [2]: 66.5%
- rescue above control [3]: 0
- glutamate uptake change [4]: -41.1%
- aggregation suppression score [6]: -0.0208
